Several values for one entry are separate records, joined by “and”; a condition that tells them apart may be missing. Identical values can stand only once. The whole screen tested about 16,000 compounds, of which about 4,000 (25%) were called active. About 26% were inconclusive and are not listed. Only a sample is shown. Unmarked numbers belong to inactive results. Calls come from the whole dose curve; as a rule, active = well fitted curve in the direction sought with a large enough effect; inconclusive = small, poorly fitted or top-dose-only effect, or effect the other way; inactive = no such curve, though single readings can be large or run the other way.
Target: Cytochrome P450 2C9 (Homo sapiens) (UniProt P11712)
Sequence (P11712 whole entry, looked up): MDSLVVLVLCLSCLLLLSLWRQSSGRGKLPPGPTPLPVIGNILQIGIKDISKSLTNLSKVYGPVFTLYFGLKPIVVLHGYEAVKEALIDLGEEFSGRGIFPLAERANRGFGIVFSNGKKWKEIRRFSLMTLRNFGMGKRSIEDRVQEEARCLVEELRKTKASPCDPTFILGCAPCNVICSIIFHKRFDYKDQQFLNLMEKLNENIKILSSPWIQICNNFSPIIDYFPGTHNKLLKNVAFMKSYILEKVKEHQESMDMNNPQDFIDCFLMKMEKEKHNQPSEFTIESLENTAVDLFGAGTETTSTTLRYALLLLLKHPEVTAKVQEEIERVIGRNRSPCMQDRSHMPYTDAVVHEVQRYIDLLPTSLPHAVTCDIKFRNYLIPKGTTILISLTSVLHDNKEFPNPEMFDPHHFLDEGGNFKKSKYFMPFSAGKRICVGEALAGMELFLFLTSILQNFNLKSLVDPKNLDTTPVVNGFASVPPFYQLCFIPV
Experiment: Cytochrome panel assay with activity outcomes
Details: recombinant CYP, pro-luciferin dealkylation, luminescence, p450-cyp2c9; series mostly up to 57.1 µM; activity, negative = inhibition: at the top concentration
% is set by controls: 0 for no effect and ±100 for the full control effect.

| Compound | activity, negative = inhibition | AC50 |
| --- | --- | --- |
| COc1ccc2c(c1)CCC1C2CC[C@]2(C)[C@H](NCCCCCCN3C(=O)C=CC3=O)CC[C@@H]12 (some centres not stated) | 11.1% |  |
| Cc1ccccc1NS(=O)(=O)c1ccc2[nH]cc(C(=O)N(C)Cc3ccco3)c(=O)c2c1 |  | 12.6 µM (active) |
| COc1ccc(C(C(=O)NC2CCCC2)N(Cc2ccc(F)cc2)C(=O)c2ccn[nH]2)cc1OC (configuration not stated) | -29.6% |  |
| COCn1c2ccccc2c2nnc(C(C)=O)nc21 | 13.8% [at 11.4 µM] and -8.55% [at 11.4 µM] |  |
| Clc1ccccc1C(Nc1ncccn1)Nc1ncccn1 | 4.43% [at 11.4 µM] |  |
| COc1ccc(CNc2cc(-c3ccccc3CN(C)C)ncn2)c(OC)c1 | 4.22% [at 2.29 µM] |  |
| Cc1noc(C)c1C(=O)N1CCC2(CCN(C(=O)Nc3ccccc3)CC2)CC1 | 8.06% |  |
| CN1CCC[C@@H](CC2c3ccccc3Sc3ccccc32)C1 | -1.06% [at 25.6 µM] |  |
| Cc1oc(-c2cccs2)[n+]([O-])c1C | -17.3% |  |
| CCOC(=O)C1=C(C)NC(C)=C(C(=O)OC)[C@@H]1c1cccc([N+](=O)[O-])c1 |  | 0.316 µM (active) |
| CCC(C)C1NC(=S)N(C2CCCCC2)C1=O (configuration not stated) |  | 3.55 µM (active) |
| O=C(N/N=C/c1cccc(Oc2ccccc2)c1)c1cccc(Br)c1 |  | 7.08 µM (active) |
| O=C(Nc1ccc(Br)cc1)c1ccc(CSC2=NCCS2)cc1 |  | 7.08 µM (active) |
| CCCC/C=C/C(NC(=O)c1ccc(-c2ccccc2)cc1)c1ccccc1 (configuration not stated) | 14.5% |  |
| O=C(c1csnn1)N1CCC2(CC1)CN(c1ccccn1)C2 | 29.9% |  |
| OC(COc1ccc(OCC(O)CN2CCCCCC2)cc1)CN1CCCCCC1 (configuration not stated) | -0.623% |  |
| O=C(OCC(=O)c1cccs1)c1cccc(C(=O)OCC(=O)c2cccs2)n1 |  | 8.91 µM (active) |
| CCCN1C(=O)C(Cc2nc3ccccc3c(=O)n2C)c2ccccc21 (configuration not stated) |  | 12.6 µM (active) |
| Cc1ccc(NC(=O)C2(NC(=O)c3cccc(N4C(=O)CSC4c4ccccc4)c3)CCCCC2)cc1 (configuration not stated) |  | 1.41 µM (active) |
| CC(C)=NOC[C@@H](O)COCc1ccco1 | 0.0785% [at 11.4 µM] |  |
| COc1ccc(S(=O)(=O)Nc2ccc(S(=O)(=O)N3CCCCC3)cc2)cc1C |  | 0.355 µM (active) |
| Cc1cc2cc3c(cc2nc1SCC(=O)Nc1c(C)cccc1C)CCC3 |  | 4.47 µM (active) |
| CCOc1ccc(N2C(=O)CN=C2Nc2ccccc2F)cc1 |  | 12.6 µM (active) |
| O=C1NCCN1Cc1ccccc1F |  | 12.6 µM (active) |

| Compound | activity, negative = inhibition | AC50 |
| --- | --- | --- |
| Cc1o[nH]c(=O)c1CC[C@H](N)C(=O)O |  | 10 µM (active) |
| CCOC(=O)c1c(C)[nH]c2ccc3c(c12)CN1CCc2cc(OC)ccc2[C@@H]1O3 | 8.04% |  |
| COCCNC(=O)c1ccc2c(c1)nc(C)n2-c1cc(OC)c(OC)c(OC)c1 | 12.1% |  |
| CC(=O)NCCc1ccc(O)c(O)c1 | -8.63% |  |
| CO[C@@H]1COC(=O)[C@H](C)NC(=O)C/C=C\[C@@H](C)[C@@H](NS(=O)(=O)c2ccc(C)cc2)COC(=O)C/C=C\[C@@H]1C | -0.567% [at 11.4 µM] |  |
| COc1ccc(-n2c(=O)c(-c3ccc(Cl)cc3)nc3cnc(N4CCNCC4)nc32)cc1 | -3.8% |  |
| CNc1ncnc2ccc(-c3cccc(NS(C)(=O)=O)c3)cc12 | -18.3% [at 2.29 µM] |  |
| COc1ccc(-n2c(=O)c(-c3ccc(F)cc3)nc3cncnc32)cc1 | 10.2% |  |
| CCCC[C@@H]1C[C@H]1C(NC(=O)c1cccnc1)c1ccc(-c2ccccc2)cc1 (some centres not stated) |  | 5.01 µM (active) |
| COCCNC(=O)CCCCCn1c(=S)[nH]c2ccccc2c1=O | 18.2% |  |
| COc1ccccc1-c1cncnc1NCc1cccnc1 | 3.29% [at 2.29 µM] |  |
| CCOC(=O)c1[nH]c2cc3c(cc2c1NC(=O)CN1CCC2(CC1)OCCO2)OCO3 | -24.5% |  |
| O=C(NCc1ccccc1)C(c1ccc(F)cc1)N(Cc1ccco1)C(=O)c1ccccn1 (configuration not stated) |  | 15.8 µM (active) |
| Nc1ccc(N2C(=O)c3ccccc3C2=O)c(Cl)c1 | 12.8% |  |
| Cc1ccccc1-c1cncnc1Nc1ccccc1 | -13.5% [at 2.29 µM] |  |
| NCCCCCCNS(=O)(=O)c1cccc2c(Cl)cccc12 |  | 3.16 µM (active) |
| CC(C)(C)CC(C)(C)c1ccc(OCOCCOCCO)c(Cc2cc(C(C)(C)CC(C)(C)C)cc(Cc3cc(C(C)(C)CC(C)(C)C)ccc3OCOCCOCCO)c2OCOCCOCCO)c1 | 2.53% [at 25.6 µM] |  |
| Cc1ccc(C(C(=O)NC2CCCCC2)N(CC2CCCO2)C(=O)CNC(=O)c2cccs2)cc1 (configuration not stated) | -15.9% |  |
| O=C(CN(Cc1ccco1)C(=O)c1cccc(Cl)c1)Nc1c(Cl)cc(Cl)cc1Cl |  | 11.2 µM (active) |
| Cc1cc(OCCNCCO)cc(C)c1Cl | -7.03% |  |
| Cc1ccc(S(=O)(=O)/C(C#N)=C/c2c(N3CC(C)OC(C)C3)nc3ccccn3c2=O)cc1 (configuration not stated) |  | 11.2 µM (active) |
| CCN1CCN(C(=O)CCc2nc3ccccc3c(=O)[nH]2)CC1 | -18.2% |  |
| COc1ccccc1-c1nc(NCCN2CCOCC2)c2ccccc2n1 | 14% [at 2.29 µM] |  |
